Only some compounds are listed: those with a hit (about 1.6% of all), similar ones and a draw of the others.
PLAP act: human PLAP activation | activation fold at 20 µM | P05187 | purified PLAP enzyme, luminescent substrate read-out; hits give high values | hit rate 1.2% among 96,000; in the data active means activation fold above about 2
MT1-MMP txn act: MT1-MMP promoter transcription activation; hit rate 0.16% among 86,000; AID 750; HT1080 MT1-MMP promoter luciferase reporter, luminescence, overnight; hits give high values; activation factor at 10 µM;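 active means activation factor of at least 2 for MT1-MMP transcription at 10 µM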
TNAP act DEA: human TNAP activation, intermediate phosphate acceptor | 64,000 tested, under 10 active | activation factor at 20 µM | purified TNAP, CDP-star luminescence, 100 mM DEA, 30 min; hits give high values; scale: 0 levamisole-inhibited, 1 vehicle-only enzyme | AID 813 | P05186;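 active means activation factor of at least 2 at 20 µM, relative to controls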
Target sequence (P05186 whole entry, looked up): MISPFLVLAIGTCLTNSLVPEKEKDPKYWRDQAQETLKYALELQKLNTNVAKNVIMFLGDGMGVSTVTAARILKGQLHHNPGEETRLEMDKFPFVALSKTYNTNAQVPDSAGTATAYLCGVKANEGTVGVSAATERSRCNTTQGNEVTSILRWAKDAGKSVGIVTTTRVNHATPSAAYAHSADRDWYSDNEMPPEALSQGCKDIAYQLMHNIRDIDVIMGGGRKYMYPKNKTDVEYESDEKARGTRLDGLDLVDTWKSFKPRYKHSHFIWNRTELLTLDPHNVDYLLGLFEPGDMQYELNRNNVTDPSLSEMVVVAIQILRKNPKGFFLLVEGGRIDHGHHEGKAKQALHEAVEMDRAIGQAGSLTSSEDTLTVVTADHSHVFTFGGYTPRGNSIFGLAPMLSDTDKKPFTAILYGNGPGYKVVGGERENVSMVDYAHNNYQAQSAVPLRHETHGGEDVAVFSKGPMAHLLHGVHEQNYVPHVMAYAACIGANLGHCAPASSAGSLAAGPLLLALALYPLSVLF
LYP inh 2: inhibitors of human LYP (PTPN22) phosphatase; hit rate 0.21% among 96,000; Q9Y2R2; recombinant LYP catalytic domain, DiFMUP fluorescence; inhibition, % at 2 µM;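 active means inhibition at 2 µM at or above a set limit, the screen mean plus 3 SD, cut at about 24% in these data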
LYP act: LYP (human) phosphatase activation | Q9Y2R2 | recombinant LYP, DiFMUP fluorescence; 0 = plate median, 100 = signal doubled | activation, % at 2 µM | hit rate 0.11% among 96,000 | AID 697;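 active means activation at 2 µM above a set limit, the mean plus 5 SD, cut at about 37% in these data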
Each line names hits and unclear results; the compound was inactive in the other large screens.

COC(=O)[C@@]1(Cc2ccc(F)cc2)[C@H]2c3cc(C(=O)N(C)C)n(CC4CC4)c3C[C@H]2CN1C(=O)c1ccccc1	none (no result: PLAP act, TNAP act DEA, LYP inh 2, LYP act)
CCCc1[nH]n(-c2nc3ccccc3s2)c(=O)c1C=NCC(C)C	PLAP act 2.1 (no result: TNAP act DEA)
O=C(Nc1nc(-c2ccccn2)cs1)c1ccc(Cl)s1	none (no result: MT1-MMP txn act, LYP inh 2, LYP act)
CCc1nc2c(sc3nc(N4CCOCC4)c4c(c32)CC(C)(C)OC4)c(=O)o1	none (no result: LYP inh 2, LYP act)
COc1ccccc1NS(=O)(=O)c1cccc(C(=O)N/N=C(\C)c2ccc(-n3ccnc3)cc2)c1	PLAP act 2 (no result: MT1-MMP txn act, TNAP act DEA)
O=C1NC(NS(=O)(=O)c2ccc(Cl)cc2)(C(F)(F)F)C(=O)N1Cc1cccnc1 (stereo not drawn)	none (no result: PLAP act, TNAP act DEA, LYP inh 2, LYP act)
CC(C)(Oc1ccc(Cl)cc1)C(=O)N/N=C/c1cn[nH]c1-c1ccccc1	PLAP act 2.8 (no result: MT1-MMP txn act, TNAP act DEA)
Cc1ccc(C2=NNC(C(O)C(O)C(O)C(O)CO)S2)cc1 (stereo not drawn)	PLAP act 2 (no result: MT1-MMP txn act, TNAP act DEA)
Cc1ccc(SCc2[nH]nc3c2C2(C(=O)N(C)c4ccccc42)C(C#N)=C(N)O3)cc1 (stereo not drawn)	PLAP act 2
Cc1ccc(C2C(=O)N(C3CCCC3)CC(=O)N2C2CCCCC2)cc1 (stereo not drawn)	none (no result: TNAP act DEA)
CCCC1(C(=O)O)NC(c2ccccc2O)C2C(=O)N(c3cccc(Cl)c3)C(=O)C21 (stereo not drawn)	PLAP act 2.4
CCOC(=O)C1=C(C)N(CCC(=O)O)C(=O)NC1c1ccccc1Cl (stereo not drawn)	none (no result: PLAP act, TNAP act DEA, LYP inh 2, LYP act)
Cc1ccc(-c2ccc(/C=N\NC(=O)C3C(=O)NCC3c3ccccc3)o2)cc1Cl (stereo not drawn)	PLAP act 2.1 (no result: MT1-MMP txn act, TNAP act DEA)
COCc1[nH][nH]c(=O)c1C=Nc1ccc(Cl)cc1	none (no result: TNAP act DEA)
Cc1ccc2oc(=O)c3c4cc(O)c(O)c(C)c4oc3c2c1	none (no result: PLAP act, TNAP act DEA, LYP inh 2, LYP act)
C=CCNC(=S)NNC(=O)C(CCC(C)C)CC(C)(C)O (stereo not drawn)	PLAP act 2.7 (no result: TNAP act DEA)
COC(=O)[C@@]1(Cc2ccc(OC)cc2)[C@H]2c3cc(C(=O)N4CCCC4)n(CCc4ccc(O)c(OC)c4)c3C[C@H]2CN1C(=O)c1ccccc1	none (no result: PLAP act, TNAP act DEA, LYP inh 2, LYP act)
C[C@@]1(C(NC(=O)Cc2ccc(C(F)(F)F)cc2)c2ccc(-c3ccccc3)cc2)C[C@H]1C1CCCCC1 (stereo partly drawn)	none (no result: PLAP act, TNAP act DEA, LYP inh 2, LYP act)
CCOC(=O)c1cnn(-c2ccc(Cl)cc2)c1C1CCN(C(=O)OC(C)(C)C)CC1	PLAP act 2.3 (no result: TNAP act DEA)
Cc1nc(CSc2nc3[nH]ncc3c(=O)n2-c2ccccc2)cs1	PLAP act 2.3
Cn1ncc(Cl)c1C(=O)NC(=S)Nc1sc2c(c1C#N)CCCCC2	none (no result: MT1-MMP txn act, TNAP act DEA)
COCCNC(=O)[C@H](C)/C=C(\I)C(NC(=O)OCc1ccccc1)c1ccc(C(=O)OC)cc1 (stereo partly drawn)	none (no result: PLAP act, TNAP act DEA, LYP inh 2, LYP act)
COc1ccc(CCn2c(C)c(C(C)=O)c3cc(OC(=O)c4ccco4)ccc32)cc1OC	none (no result: MT1-MMP txn act, TNAP act DEA)
COC(=O)c1cn(-c2ccccc2)nc1-c1ccncc1	none (no result: TNAP act DEA)
COc1ccccc1NC(=O)CSc1nnc(-c2ccco2)o1	none
COC(=O)[C@@]1(Cc2ccccc2)[C@H]2c3cc(C(=O)N(C)C)n(Cc4ccccn4)c3C[C@H]2CN1C(=O)c1ccccc1	none (no result: PLAP act, TNAP act DEA, LYP inh 2, LYP act)
Cc1cc(=O)[nH]c(-n2[nH]c3c(c2=O)CCCC3)n1	PLAP act 2.6 (no result: MT1-MMP txn act, TNAP act DEA)
COc1cccc(/C=N/NC(=O)CCc2c(C)n[nH]c2C)c1	PLAP act 2.1 (no result: TNAP act DEA)
Cc1cc(C)nc(SCc2nnc(SCC(=O)Nc3nc(-c4ccccc4)cs3)n2-c2ccccc2)n1	PLAP act 2 (no result: TNAP act DEA)
COC(=O)[C@H]1C[C@@H]1[C@H](NC(=O)[C@@H]1CCCN1C(=O)OC(C)(C)C)c1ccccc1	none (no result: PLAP act, TNAP act DEA, LYP inh 2, LYP act)
Cc1cccc(-c2noc(CCCC(=O)N3CCOCC3)n2)c1	none (no result: TNAP act DEA)
CC1(C)CC(=O)C2=C(C1)N(c1ccc(F)cc1)C(=O)CC2c1ccccc1 (stereo not drawn)	none (no result: TNAP act DEA)
Cc1scc(C(=O)NNC(=S)NCC2CCCO2)c1C (stereo not drawn)	PLAP act 2.2 (no result: MT1-MMP txn act, TNAP act DEA)
COCc1[nH][nH]c(=O)c1C=Nc1ccccc1	PLAP act 2 (no result: TNAP act DEA)
Cc1nnc(C)n1/N=C/c1ccccc1	none (no result: TNAP act DEA)
C1CCC(c2nn3c(-c4n[nH]c5c4CCC5)nnc3s2)CC1	PLAP act 2.3
COc1ccc(NC(=O)c2cc3c(-c4ccc(OC)c(OC)c4)nn(C)c3s2)cc1OC	PLAP act 2.3 (no result: TNAP act DEA)
Cc1ccccc1OCC(O)Cn1nnc2ccccc21 (stereo not drawn)	MT1-MMP txn act 2 (no result: PLAP act, TNAP act DEA)
Cc1ccc(C2c3c(-c4ccccc4O)n[nH]c3C(=O)N2Cc2ccncc2)cc1 (stereo not drawn)	none
O=C(CN(C(=O)CNC(=O)c1ccco1)c1ccc2c(c1)OCO2)NC1CCCCC1	LYP inh 2 29
CCOc1ccc(S(=O)(=O)NCc2ccccn2)cc1	PLAP act 2 (no result: TNAP act DEA)
C=CCn1c(-c2cccc3ccccc23)n[nH]c1=S	PLAP act 2.8 (no result: TNAP act DEA)
COC(=O)[C@@]1(Cc2ccc(OC)cc2)[C@H]2c3cc(C(=O)N(C)C)n(Cc4ccc(OC)c(OC)c4)c3C[C@H]2CN1C(=O)c1ccccc1	none (no result: PLAP act, TNAP act DEA, LYP inh 2, LYP act)
O=C(NCCCN1CCc2ccccc2C1)Nc1ccc(Br)cc1	PLAP act 2.3 (no result: TNAP act DEA)
Cc1oc(-c2cccc(Cl)c2)nc1CN1CCC(C(=O)NCCCN2CCCC2=O)CC1	none
CCN1CCCC1CNc1ncnc2c1[nH]c1ccc(Cl)cc12 (stereo not drawn)	PLAP act 2.1
O=C(O)CCCCCNc1nc(=S)[nH]c2ccccc12	LYP inh 2 27
COC(=O)[C@@]1(Cc2ccccc2)[C@H]2c3cc(C(=O)N(C)C)n(Cc4ccc(O)c(OC)c4)c3C[C@H]2CN1C(=O)c1ccccc1	none (no result: PLAP act, TNAP act DEA, LYP inh 2, LYP act)
COc1ccc(-c2nnc(NC(=O)c3ccc(S(=O)(=O)N4CCCc5ccccc54)cc3)o2)cc1	none
C=CCNc1nc(-c2ccc(OC)cc2OC)cs1	MT1-MMP txn act 2
Oc1ccc2ccccc2c1C=Nc1ccccc1-c1nc2ccccc2[nH]1	none (no result: MT1-MMP txn act, TNAP act DEA)
N#C/C(=N\Nc1ccc(Cl)cc1)C(=N)N1CCCCC1	none (no result: TNAP act DEA)
Cc1ccc(-c2cnc(NC(=O)CCC(=O)N3CCCCC3)n2C)cc1	none
O=c1c2c3c(sc2nc2sc(C4CC4)nn12)CCCC3	MT1-MMP txn act 2
COC(=O)c1ccc(C(NC(=O)OCc2ccccc2)/C(I)=C/[C@@H](C)C(=O)O)cc1 (stereo partly drawn)	none (no result: PLAP act, TNAP act DEA, LYP inh 2, LYP act)
COc1ccc(-c2nnc3sc(C4CCCCC4)nn23)cc1OC	PLAP act 2.1
C=CCc1ccc(OCCCOc2ccc(C)cc2OC)c(OC)c1	none (no result: TNAP act DEA)
Cc1ccccc1NC(=O)NCCCN1CCN(c2ccccc2)CC1	PLAP act 2.8 (no result: TNAP act DEA)
Cc1cc(C)n(CC(O)COc2ccccc2)n1 (stereo not drawn)	none (no result: TNAP act DEA)
Cc1nc(SCc2ccccc2C)n[nH]1	PLAP act 2
COC(=O)c1ccc(C(NC(=O)OCc2ccccc2)/C(C)=C/[C@@H](C)C(=O)NCCO)cc1 (stereo partly drawn)	none (no result: PLAP act, TNAP act DEA, LYP inh 2, LYP act)
CCCC(=O)Nc1ccc2c(c1)nc(CCNC(=O)c1ccccc1)n2C	LYP inh 2 26.7 (no result: TNAP act DEA)
O=C(Cc1ccc(Cl)cc1)Nc1ccc(N2CCN(C(=O)c3ccco3)CC2)c(Cl)c1	PLAP act 2.4

Bioassay records: PubChem, several laboratories
